Among the data in PubChem BioAssay (NCATS) are Potency, outcome and activation values, retold here.

Test [1] can be described thus: Cell Viability - MRC5 (AID 434; calls by dose curve;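 note: potency is the fitted concentration of half-maximal effect; cells exposed to compound for 40 hours at 37 °C; potency reflects cytotoxicity seen as loss of intracellular ATP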). The note with it: MRC5 lung fibroblast viability, qHTS. The essentials: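 qHTS cytotoxicity in human lung fibroblast MRC5 cells; 40 hr treatment, 37 °C; cellular ATP by luciferase luminescence; DMSO = 0%, 100 uM tamoxifen = 100% inhibition; Hill-fit AC50.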
On the technique in general: Quantitative high-throughput screening tests each substance at several concentrations.

For test [2], the target named is Mitogen-activated protein kinase 10 (Mus musculus) (UniProt Q61831). In words: JNK3 AlphaScreen Assay (AID 530; active = well fitted curve in either direction with a large enough effect, not every such curve was filed as active;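 note: kinase came from lysate of stimulated human HepG2 cells; signal reports phosphorylation of biotinylated GST-cJun 1-79 at Ser73 with 10 µM ATP; % is set by controls: 0 for no effect and ±100 for the full control effect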). As to conditions: JNK3 lysate, c-Jun phosphorylation; series mostly up to 57.1 µM. An outline of the steps:
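Compound titrations were preincubated 15 minutes at room temperature with substrate, antibody and pre-activated JNK3-containing HepG2 lysate. Reactions were started with 10 uM ATP and stopped with EDTA-containing bead buffer for AlphaScreen detection.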

The nature of test [3]: Cell Viability - Renal Proximal Tubule (AID 545).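 Note: cells exposed to compound for 40 hours; nearly all actives have a fitted effect of over 40% in size.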 As to conditions: renal proximal tubule cells viability; series mostly up to 91.7 µM. An outline of the steps:
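Cytotoxicity is scored as a concentration-dependent drop in cellular ATP in primary rat renal proximal tubule cells exposed for 40 hr. AC50 derives from Hill modelling.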

A short description of test [4]: Cellular Toxicity (caspase-3) SHSY5Y (AID 657). As to conditions: SH-SY5Y caspase-3 activation, DMSO zero, 10 µM staurosporine = 100%; series mostly up to 91.7 µM. The essentials: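 Cells plated and incubated 5 h at 37 °C, dosed over a concentration range, incubated 16 h, then given Caspase-Glo 3/7 reagent for 1 h at room temperature before luminescence reading. Staurosporine (10 uM) defined full stimulation.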

The nature of test [5]: Cellular Toxicity (caspase-3) H-4-II-E (AID 663).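 Note: cells exposed to compound for 16 hr before readout.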 As to conditions: H-4-II-E rat hepatoma; Potency: caspase-3 activation; series mostly up to 92.2 µM. The essentials: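 Apoptosis induction is scored as increased luminescence from caspase 3/7 substrate cleavage in rat hepatoma H-4-II-E cells exposed to compound for 16 hr. Activity is scaled between DMSO and 100 uM tamoxifen.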

The nature of test [6]: Cellular Toxicity (caspase-3) N2a (AID 665).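 Note: compound exposure lasted 16 h at 37 °C before readout.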 As to conditions: N2a cells, luminescence, normalized: DMSO 0%, 10 µM staurosporine 100%; series mostly up to 92.2 µM. The essentials:
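Mouse N2a neuroblastoma cells, 1500 per well, treated 16 h at 37 °C in complete medium; caspase-3/7 activity by Caspase-Glo luminescence after 1 h. Normalized to DMSO and 10 uM staurosporine; AC50 from Hill fits.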

The nature of test [7]: Cellular Toxicity (caspase-3) Renal Proximal Tubule (AID 667).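 Note: cells exposed to compound for 16 hours at 37 °C before detection.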 The note with it: renal proximal tubule cells; series mostly up to 91.7 µM. The essentials: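 In qHTS format, rat primary proximal tubule cells seeded at 1000 per well are exposed to compounds for 16 hours at 37 °C. An increase in Caspase-Glo 3/7 luminescence indicates caspase activation.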
Test [8] is described as follows: Cell Viability - LYMP2-001 (AID 921). Note: nearly all actives have a fitted effect of over 70% in size. Note: potency is the fitted concentration of half-maximal effect. As to conditions: LYMP2-001 lymphoblastoid cell viability; series mostly up to 92.2 µM. The essentials:
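qHTS, 1536-well; lymphoblastoid cells, 24 hr compound, 37 C; ATP by CellTiter-Glo, 30 min RT; luminescence; Hill-fit AC50.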

Test [9] can be described thus: MultiTox-Fluor Cytotoxicity Assay - LYMP1-003 - Dead Cells (AID 961).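 Note: 0% = DMSO and 100% = tetraoctylammonium bromide; nearly all actives have a fitted effect of over 70% in size.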 The note with it: LYMP1-003 lymphoblastoid cells, dead-cell protease fluorescence; series mostly up to 92.2 µM. The essentials:
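Acute toxicity is scored as increased dead-cell protease activity in human lymphoblastoid LYMP1-003 cells after 16 h compound exposure in complete culture medium. Activity is normalized to DMSO basal and 15 uM tetraoctylammonium bromide as full response.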

Test [10] in a line: Cell Viability - LYMP1-003 - Assay at 24 hr (AID 963).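 Note: plate controls were DMSO only for no effect and tetraoctylammonium bromide positive control for full effect.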 The note with it: LYMP1-003 lymphoblastoid cell viability; series mostly up to 92.2 µM. The essentials: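 Human lymphoblastoid LYMP1-003 cells, 2500/well, treated 24 h at 37 C in complete medium. Viability read as intracellular ATP by CellTiter-Glo luminescence after 30 min at room temperature; AC50 from Hill-equation fits of qHTS concentration-response.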

Test [11] in a line: Cell Viability - LYMP2-009 (AID 968). Note: nearly all actives have a fitted effect of over 55% in size. Note: potency is the fitted concentration of half-maximal effect. As to conditions: LYMP2-009 lymphoblastoid cell viability; series mostly up to 92.2 µM.
Test [12] can be described thus: Cell Viability - LYMP2-021 (AID 974).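 Note: compound exposure lasts 24 hours at 37 °C; nearly all actives have a fitted effect of over 55% in size.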 Note: potency is the fitted concentration of half-maximal effect. As to conditions: LYMP2-021 lymphoblastoid cells viability; series mostly up to 92.2 µM. The essentials:
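Human lymphoblastoid LYMP2-021 cells, 2500/well in complete medium, treated 24 hours at 37 C. Intracellular ATP by CellTiter-Glo luminescence (30 min, RT); AC50 from Hill fits of concentration-response.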

Test [13] can be described thus: Cell Viability - LYMP2-008 (AID 980). Note: nearly all actives have a fitted effect of over 60% in size. Note: potency is the fitted concentration of half-maximal effect. The note with it: LYMP2-008 lymphoblastoid cell viability, qHTS; series mostly up to 92.2 µM. The essentials: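 LYMP2-008 lymphoblastoid cells (2500/well) plated 5 h, then treated 24 h at 37 C in complete medium. Viability read as intracellular ATP by CellTiter-Glo luminescence after 30 min at room temperature; AC50 from Hill fits.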

A short description of test [14]: Cell Viability - LYMP2-018 (AID 985).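 Note: compound exposure lasted 24 hr at 37 °C; nearly all actives have a fitted effect of over 50% in size.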 Note: potency is the fitted concentration of half-maximal effect. The note with it: LYMP2-018 lymphoblastoid cells, viability (qHTS); series mostly up to 92.2 µM. An outline of the steps: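 Human lymphoblastoid LYMP2-018 cells, 2500/well, settled 5 hr at 37 C then exposed to compound 24 hr at 37 C; intracellular ATP measured by CellTiter-Glo luminescence. AC50 from Hill-equation concentration-response fits.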

The nature of test [15]: Cell Viability - LYMP1-002 - Assay at 24 hr (AID 993). Note: % is set by controls: 0 for no effect and ±100 for the full control effect. As to conditions: LYMP1-002 lymphoblastoid cells viability; series mostly up to 92.2 µM. The essentials:
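Human lymphoblastoid LYMP1-002 cells (2500/well) treated 24 h at 37 °C; viability as intracellular ATP by CellTiter-Glo luminescence. Tetraoctylammonium bromide as positive control; AC50 from Hill-equation fits of qHTS concentration-response.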

Test [16] is described as follows: qHTS assay for environmental chemicals that activate the Aryl hydrocarbon Receptor (AhR) signaling pathway (AID 651777). Note: % of control where 0% means no effect; nearly all actives have a fitted effect of over 15% in size. As to conditions: 1A2-DRE human hepatoma cells, luciferase, 24 h; activation: stronger effect = higher value. An outline of the steps: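 Human hepatoma 1A2-DRE cells, stably carrying a dioxin response element and CYP1A2 promoter driving luciferase, were exposed to compounds for 24 hr at 37 C and 5% CO2. Luciferase signal was then read after 30 min One-Glo at room temperature.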

The nature of test [17]: qHTS assay for small molecule activators of the human pregnane X receptor (PXR) signaling pathway (AID 720659; call rule not given here; note: 0% is about no effect). As to conditions: DPX-2 HepG2 CYP3A4-luciferase, 24 h; series mostly up to 92.3 µM.
Test [18] can be described thus: Cellular Toxicity (caspase-3) HepG2 (AID 654).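 Note: cells exposed to compound for 16 hours before reading; 0% = DMSO alone and 100% = caspase signal from 100 µM tamoxifen.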 The note with it: HepG2 caspase-3 activation, luminescence, 0% = DMSO only, 100% = tamoxifen; series mostly up to 92.2 µM. The essentials:
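HepG2 cells (1500/well) were treated 16 h at 37 °C in complete medium, then caspase 3/7 activity was read by Caspase-Glo luminescence. Data were normalized to DMSO and 100 uM tamoxifen; AC50 came from Hill-equation fits of qHTS concentration-response.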

Test [19] is described as follows: Cell Viability - LYMP1-003 - Assay at 40 hr (AID 964). Note: % is set by controls: 0 for no effect and ±100 for the full control effect; nearly all actives have a fitted effect of over 60% in size. The note with it: LYMP1-003 lymphoblastoid viability; series mostly up to 92.2 µM. An outline of the steps: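 LYMP1-003 human lymphoblastoid cells, 2500/well, preincubated 5 h at 37 C, then treated with compound for 40 h at 37 C. Intracellular ATP read by CellTiter-Glo luminescence after 30 min at room temperature; AC50 from Hill-equation fits.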

The nature of test [20]: Cell Viability - LYMP2-006 (AID 978). Note: % is set by controls: 0 for no effect and ±100 for the full control effect; nearly all actives have a fitted effect of over 60% in size. As to conditions: LYMP2-006 lymphoblastoid cell viability, qHTS; series mostly up to 92.2 µM. An outline of the steps:
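Concentration-dependent loss of intracellular ATP in a human lymphoblastoid line after 24 hr treatment at 37 C was measured by CellTiter-Glo luminescence, with AC50 values obtained from standard Hill-equation modelling.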

The structures appear in SMILES notation. “And” between values parts separate entries of the source, which are not always exact repeats. Equal entries are not always repeated. A number with no mark means an inactive call. Results filed as inconclusive are left out. The source made the active and inactive calls. Unless noted, calls come from the whole dose curve; as a rule, active = well fitted curve in the direction sought with a large enough effect; inconclusive = small, poorly fitted or top-dose-only effect, or another doubt; inactive = no such curve, though single readings can be large; an effect the other way counts as inactive or inconclusive.

For the compound `Clc1ccc(C(Cl)(Cl)Cl)cc1Cl`, the Potency in test [1] is > 92 µM. Moreover, the Potency result in [2], in [5], in test [8], in test [9], in test [11] and in [12] was “inactive” each time. For the same compound, the Potency entry in test [13], in test [14] and in test [15] was “inactive” each time. Further, the result in test [3], in [4], in test [6], in test [7], in [10] and in test [17] was inactive. Moreover, in test [16], the activation was -0.831%.
For the compound `O=[N+]([O-])c1cc(Cl)c(Cl)cc1Cl`, the Potency entry in test [2], in test [5], in test [8], in test [9], in test [19] and in [11] was “inactive” in each case. The Potency entry in [12], in test [20], in test [13], in [14] and in test [15] was “inactive” in each case. Also, the call in test [3], in test [18], in test [4], in [6] and in test [17] was inactive. In addition, in test [16], the activation is -0.111%.
For the compound `N#C/C(N)=C(/N)C#N`, the Potency in [1] is > 92 µM. In addition, the compound was called inactive in test [3], in test [18], in test [4], in test [7], in [10] and in test [17]. Besides, the Potency entry in test [5], in [8], in test [9], in test [19], in [11] and in test [12] was “inactive” each time. Further, the Potency entry in test [20], in test [13], in test [14] and in test [15] was “inactive” each time. In addition, in test [16], the activation was 0.971%.
Consider `ClCCBr`, for which the Potency entry in test [2], in test [5], in test [8], in test [9], in test [19] and in test [11] was “inactive” in each case. For the same compound, the Potency result in [12], in [20], in test [13], in test [14] and in [15] was “inactive” in each case. For the same compound, the compound was called inactive in [3], in test [18], in [4], in test [10] and in test [17]. The activation in [16] was 3.31%.
Take `CCCCOC(C)=O`: the Potency entry in test [2], in test [5], in [8], in test [9], in test [19] and in test [11] was “inactive” in each case. The Potency result in [12], in [20], in test [13] and in test [14] was “inactive” each time. The call in test [3], in test [18], in test [4], in [6], in [7] and in test [10] was inactive. Moreover, the activation in test [16] was -0.098%.
On to `OC[P+](CO)(CO)CO`, for which the Potency entry in [2], in [9], in [19] and in test [15] was “inactive” in each case. The compound was called inactive in test [3], in test [18], in test [4], in test [6], in [7] and in test [10]. Also, the Potency in [8] was 15.8 µM (active); in [11] it was 25.1 µM (active); in test [12] it was 12.6 µM (active); in test [13] it was 39.8 µM (active); in test [14], 7.94 µM (active). For the same compound, the activation in test [16] is -0.473% and -0.989%.
Take `C=CC(=O)OCC(C)C`: in test [1], the Potency is > 92 µM. In addition, the Potency result in [2], in test [5], in [8], in test [9], in [19] and in test [11] was “inactive” each time. The Potency result in test [12], in [13], in [14] and in test [15] was “inactive” in each case. Also, the compound was classed as inactive in [3], in test [18], in test [6], in test [7], in test [10] and in [17]. In addition, the activation in test [16] is 0.0769%.
